Measured values from PubChem BioAssay.
Records with an inconclusive call do not appear. Activity calls are given as the source filed them.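 Rule for the calls, unless noted: active = percent response above a set limit, the screen-wide mean plus 3 SD (cut at about 130% in these data); inactive = the rest.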

Key:
[1] = yeast TOR pathway RPL19A-GFP modulators, primary screen, cell-based, S. cerevisiae, multiplex flow cytometry (AID 1862; in the data active = percent of DMSO control GFP below about 86%;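 note: lower values mimic rapamycin by blocking the RPL19A rise seen in DMSO cells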); details: S. cerevisiae RPL19A-GFP strain, flow cytometry fluorescence, 3 h; at 10 µM; stronger effect = lower value
[2] = modulators of MEP2-GFP levels in yeast, primary screen, S. cerevisiae, multiplex flow cytometry (AID 1867;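 active = GFP response, as percent of the DMSO control, above the screen-wide mean plus 3 SD, about 139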;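 note: median GFP channel fluorescence of barcode-gated MEP2-GFP cells measured by flow cytometry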); details: S. cerevisiae MEP2-GFP strain, 3 h, at 10 µM, stronger effect = higher value, 100% means same as DMSO wells
[3] = modulators of CIT2-GFP expression in yeast, primary screen, S. cerevisiae, GFP fusion, multiplex flow cytometry (AID 1870); details: 3 h, at 10 µM, stronger effect = higher value;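 note: barcoded CIT2-GFP strain pooled with four other GFP strains with rapamycin as positive control; median GFP fluorescence per well over plate mean of DMSO wells so 100% = DMSO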
[4] = modulators of LAP4-GFP expression in yeast, primary screen, S. cerevisiae, multiplex flow cytometry (AID 1873;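 active = GFP signal, as percent of the solvent control, above the screen mean plus 3 SD, about 149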); details: 3 h, at 10 µM, stronger effect = higher value
[5] = modulators of AGP1-GFP expression in yeast TOR pathway, primary screen, cell-based, multiplex flow cytometry, S. cerevisiae (AID 1887;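 active = GFP signal above the screen-wide mean plus 3 SD, that is over about 124.5% of the solvent control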;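 note: AGP1-GFP fusion strain of S. cerevisiae within a five-strain barcoded multiplex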); details: 3 h, at 10 µM, stronger effect = higher value
[6] = RPL19A-GFP modulators, yeast TOR pathway, confirmation, cell-based, S. cerevisiae, flow cytometry, cherry picks, mother/daughter gates (AID 2270;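 active = GFP response below 50% of the DMSO control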); details: S. cerevisiae RPL19A-GFP strain, 3 h, at 10 µM, stronger effect = lower value, 100 = same GFP as DMSO wells
[7] = LAP4-GFP expression modulators in yeast, confirmation, cell-based, cherry picks, flow cytometry, mother/daughter gates (AID 2271;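 active = GFP response above 150% of the DMSO control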;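 note: ratio of sample to DMSO plate mean so 100% equals DMSO level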); details: S. cerevisiae LAP4-GFP strain, 3 h, at 10 µM, stronger effect = higher value, 100 means same as DMSO control
[8] = modulators of MEP2-GFP levels in yeast, confirmation, S. cerevisiae, flow cytometry GFP, cherry picks (AID 2272;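 active = GFP response above 150% of the DMSO control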;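 note: ratio of well signal to plate DMSO mean so 100% equals DMSO level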); details: S. cerevisiae MEP2-GFP strain, 3 h, at 10 µM, stronger effect = higher value
[9] = modulators of CIT2-GFP expression in yeast, confirmation, S. cerevisiae, GFP fusion, cherry picks, mother/daughter gates (AID 2274;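 active = GFP response above 150% of the DMSO level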); details: S. cerevisiae CIT2-GFP strain, flow cytometry, 3 h, at 10 µM, stronger effect = higher value
[10] = inhibitors of CD8+ T cell-vesicle binding, pilot screen, LFA-1/ICAM-1 modulator project, MLPCN validation set, flow cytometry (AID 2523;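 active = response below a set limit, under 55% cells CD8-positive and vesicle-bound, and CD8 cells' 90th-percentile brightness under 279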;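 for vesicle binding response: mean PE anti-B7-1 fluorescence of CD8+ cells relative to row control; 100% = QL9-loaded vesicles with DMSO vehicle in the same plate row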); details: 2C mouse CD8+ T cells, at 7 µM, stronger effect = lower value; double positive events: measured here: CD8+/vesicle+ event percentage
[11] = measured here: daughter cell gate
[12] = measured here: mother cell gate
[13] = measured here: daughter cell gate response
[14] = measured here: mother cell gate response

SMILES | percent of DMSO control GFP [1] | GFP response vs DMSO [2] | percent response of DMSO control [3] | GFP response vs DMSO [4] | GFP response, % of DMSO [5] | GFP response vs DMSO [6] | GFP response vs DMSO [6, 11] [%] | GFP response vs DMSO [6, 12] [%] | GFP response relative to DMSO [7] | GFP response relative to DMSO [7, 13] [%] | GFP response relative to DMSO [7, 14] [%] | GFP response vs DMSO [8] | GFP response, % of DMSO [9] | GFP response, % of DMSO [9, 11] [%] | GFP response, % of DMSO [9, 12] [%] | double positive events [10] [%] | vesicle binding response [10]
CC(=O)[C@@]1(O)CC[C@H]2[C@@H]3C[C@H](C)C4=CC(=O)CC[C@]4(C)[C@H]3CC[C@@]21C | 90.2% (inactive) | 114% (inactive) | 96.6% (inactive) | 78.1% (inactive) | 96.6% (inactive) | 94.8% (inactive) | 96.1 | 95.1 | 94.1% (inactive) | 92.8 | 92.9 | 92% (inactive) | 98.3% (inactive) | 101 | 96.1 | 72 | 363% (inactive)
CC(NCCc1ccc(O)cc1)C(O)c1ccc(O)cc1 (stereo not given) | 92.4% (inactive) | 144% (active) | 91.3% (inactive) | 80.9% (inactive) | 93.1% (inactive) | 93% (inactive) | 91.6 | 94.1 | 97.9% (inactive) | 96 | 98.3 | 100% (inactive) | 101% (inactive) | 101 | 103 | 59 | 174% (inactive)
COc1cccc(/C=C/C(=O)c2c(O)cc(C)oc2=O)c1O | 104% (inactive) | 108% (inactive) | 82.5% (inactive) | 184% (active) | 91.1% (inactive) | 101% (inactive) | 104 | 99.7 | 165% (active) | 155 | 175 | 107% (inactive) | 91.2% (inactive) | 99.1 | 90.2 | 62.2 | 259% (inactive)
Nc1[nH]c(=O)ncc1F | 84.2% (active) | 107% (inactive) | 87.1% (inactive) | 113% (inactive) | 80.8% (inactive) | 74.7% (inactive) | 70.4 | 78.1 | 107% (inactive) | 95 | 111 | 106% (inactive) | 80.6% (inactive) | 79.7 | 81.6 | 61.3 | 142% (inactive)
CC(=O)Nc1ccccc1O | 87.8% (inactive) | 152% (active) | 102% (inactive) | 85.3% (inactive) | 86.6% (inactive) | 99% (inactive) | 101 | 99.8 | 93.8% (inactive) | 98.7 | 93.1 | 100% (inactive) | 110% (inactive) | 105 | 113 | 61.6 | 142% (inactive)
